# In all, about 69,000 compounds went through this assay and about 8,600 (12%) showed an effect of 50% or more. Many of the other results were omitted from the sample, so strong results are more common in it than they were.
# Test system: Plasmodium berghei
# Test: Screen against P. berghei liver stage (PbLuc), transformed with Luciferase, at 10uM
# Type: functional, HepG2
# Settings: tested at 10 uM
row,SMILES,INHIBITION [%]
1,O=C(CCN1CCCCO1)NC1CCCN(CC2CCCCC2)C1 (stereo not given),11.2
2,Cc1nn(C)c2c(=O)n(C)c(NCC3CCCO3)nc12 (stereo not given),49.1
3,COc1ccc(F)cc1-c1ccccc1CC1CNCCNC1=O (stereo not given),23.595
4,Cn1cc(CCC(=O)N2CCCC(n3cncn3)C2)cn1 (stereo not given),19.4
5,CCC(CCN)n1ccc(C(F)(F)F)n1 (stereo not given),35.2
6,CCOC1COC2(CCN(CC3CCOCC3)CC2)C1 (stereo not given),31.2
7,Cc1cc(C)n(CC2CCCCN2C(=O)c2ccsc2)n1 (stereo not given),-3.2
8,CC1CCCN(C(=O)c2ccn(COc3ccccc3)n2)C1 (stereo not given),27.5
9,COCC1CN(C(=O)COc2ccccc2)Cc2ncn(C)c21 (stereo not given),51.2
10,Cc1cnn(CC2CN(Cc3cccc(C(N)=O)c3)CCO2)c1 (stereo not given),16.9
11,CC(=O)N1CCC2(CCCN(S(=O)(=O)c3ccccc3)C2)C1 (stereo not given),-60.3
12,CC(Cn1cncn1)NCc1csc2c1CCCC2 (stereo not given),51.1
13,Cc1csc(NC(=O)c2cnc(C3CCCN(C)C3)cn2)n1 (stereo not given),71.3
14,COc1ccc(CNCCc2cc(F)cc3c2OCOC3)c(OC)c1,30
15,CN1CCC2(COCc3cnc(-c4ccccc4)nc32)C1 (stereo not given),-6.97
16,COCC(=O)N1CCC2(CC1)COCCN2Cc1ccc(F)cc1,26.4
17,CCN1CCN(C(C)CNC(=O)Nc2nc3ccccc3s2)CC1 (stereo not given),59.4
18,Cc1csc(CN2CC[C@H]3C[C@H](c4nnc(C)[nH]4)O[C@@H]3C2)n1,23.5
19,O=C(CCCc1ccccn1)N1CCCC1c1noc(C2CC2)n1 (stereo not given),0.411
20,O=C(N1CCCC1)C12CC(CN1Cc1nccs1)C2,-2.03
21,CC(c1nc(-c2ccccc2)no1)N1CC(n2cccn2)C1 (stereo not given),-66.5
22,Cc1ccc2c(n1)N(CCn1cccn1)CCN(C(=O)NC1CC1)C2,37.8

row,SMILES,INHIBITION [%]
1,O=C1CO[C@@H]2CN(C3CCOCC3)C[C@H]2N1Cc1ccncc1,73.6
2,Cc1cccc2c1cnn2CCCNC(=O)c1ccnn1C,35
3,Cc1nc(Nc2ccc(Cl)cn2)sc1C(=O)NCCCN1CCCCC1,52.3
4,CCOCC1CN(C(=O)c2cnoc2C)Cc2cn(CC3CC3)nc21 (stereo not given),-50.8
5,CC(=O)N1CCCN(C(=O)NC(C)c2ccc(C)o2)CC1 (stereo not given),11.3
6,CN(Cc1csc(-c2cccs2)n1)Cc1ncccc1C(=O)O,5.91
7,COc1ccc(OCC(C)NS(C)(=O)=O)cc1 (stereo not given),0.472
8,CCc1cc(C(=O)N2CCCC2c2nc(O)cc(CC)n2)on1 (stereo not given),1.11
9,Fc1ccc(CN2CCc3ncnc(C4CC4)c3CC2)cc1,39.5
10,CCc1nc(CN2CCCC(NCc3nc(C)c(C)o3)C2)no1 (stereo not given),-2.19
11,COc1cccc(CN2CCCC2c2ccc[nH]2)c1 (stereo not given),62.6
12,CC(C)Cc1noc(CN2CCN(C(=O)c3cccc(F)c3)CC2)n1,-29.9
13,Cc1oc(-c2ccco2)nc1CN1CCCC(Cn2cncn2)C1 (stereo not given),-97.8
14,CCN1CC(C(=O)N2CCc3cc(C(=O)N(C)C)n(C)c3C2)CCC1=O (stereo not given),51.7
15,CC(C)Cc1nc(CSC2CCCN(c3cnn(C)c3)C2=O)no1 (stereo not given),20.1
16,Cn1cncc1-c1nnc([C@H]2CCN(CC(C)(C)C)C2)o1,57.4
17,CS(=O)(=O)N1CCC(CNC(=O)c2cnccn2)CC1,43.8
18,O=C1NCC(c2ccc(F)cc2)Cc2[nH]c(CCN3CCCC3)nc21 (stereo not given),43.9
19,Cc1cnn(C2CCCN(C(=O)CCc3ccncc3)C2)c1 (stereo not given),26.4
20,COc1ncccc1CNC(=O)N1CCC(CNC(C)=O)CC1,0.266
21,CCCc1noc(CN2CCC(N(C)Cc3nnc(C4CC4)o3)C2)n1 (stereo not given),-16
22,CCc1n[nH]c(C2CN(C(=O)c3csnn3)CCO2)n1 (stereo not given),40.4

row,SMILES,INHIBITION [%]
1,COc1ccccc1C1(CNc2nnc(C)c(C)c2C#N)CCCC1,97.1
2,CCc1csc(C2CCCN(C(=O)c3ccnc(N(C)C)c3)C2)n1 (stereo not given),27.6
3,CC(C)(C)c1coc([C@@H]2COCCN2Cc2ccccn2)n1,-37.4
4,CN1C(=O)C2(CCCN(C(=O)c3cccnc3O)C2)c2ccccc21 (stereo not given),7.25
5,CC(C)(NCCOc1ccc(CC#N)cc1)c1nccs1,-6.34
6,Cc1c[nH]c(CN(C)C(C(=O)O)c2c(F)cccc2Cl)n1 (stereo not given),16.5
7,Fc1ccc(-c2nc(CNCCn3cccn3)cs2)cc1,4.02
8,CC(=O)N1CCCN(C(C)c2ccc(Br)cc2)CC1 (stereo not given),-19.2
9,Clc1ccc(CN(CCN2CCOCC2)Cc2cccnc2)cc1Cl,8.12
10,CC(C)N1CCN(C(=O)C(C)n2cncn2)CC1 (stereo not given),19.6
11,CCc1ccccc1NC(=O)CCc1cnn(C)c1,34.2
12,CNS(=O)(=O)c1ccc(CCC(=O)NCc2cccc(OC)c2)cc1,-74.6
13,O=C(NCc1nncn1C1CC1)c1ccccc1OCC1CC1,25.6
14,COCCN1CCN(C(=O)N2CCCC2)Cc2ccc(C)nc21,62.5
15,CN(CC(=O)NC(C)(C)C)Cc1cccc2c1OCCO2,65
16,CC(=O)Nc1ncc(S(=O)(=O)N2CCCC(C)C2)s1 (stereo not given),40.2
17,c1ccc(CCN2CCc3c(ncn3C3CC3)C2)nc1,-24.7
18,COC(=O)c1ccoc1CN(C)Cc1cc(OC)c(OC)cc1C,7.43
19,O=C(COCc1ccccc1Cl)N1CCN(c2ccc(Br)cn2)CC1,60.3
20,CC(C)CNC(=O)c1cn(C(C)C)cc2c(=O)[nH]nc1-2,36.8
21,COc1ccc(-c2n[nH]cc2CN(C)Cc2ccoc2)c(F)c1,-25.8
22,CC(=O)N1CCN(C(=O)NCc2ccc(Cl)s2)CC1,42

row,SMILES,INHIBITION [%]
1,CC1(C)CNC(=O)CN(C(=O)Cc2ccccc2)C1,-1.99
2,Cc1ccc(SCCCNC(=O)c2cn(C3CCC(N)CC3)nn2)cc1 (stereo not given),-164
3,O=C([C@H]1C[C@H]2OCC[C@H]2N(Cc2ccccn2)C1)N1CCCCO1,5.44
4,Cc1cc(N2CCC(NCCOc3ccccc3)CC2)nc(C)n1,9.72
5,Cc1ccc(-c2nnc(CN3CCCCC3Cn3cncn3)o2)cc1 (stereo not given),-29.8
6,Cc1ccc(S(=O)(=O)NC(=O)C2(c3ccccc3)CCC2)c(C)c1,21.1
7,CN(c1ncc(S(N)(=O)=O)s1)C1CCc2ccccc2C1 (stereo not given),65.6
8,N#CC1(NC(=O)COc2cc(Cl)cc(Cl)c2)CCSC1 (stereo not given),38.5
9,C1CN(c2nc3c(c(NC4CC4)n2)CN(CC2CCOC2)CC3)CCO1 (stereo not given),-39.4
10,O=C1[C@@H]2CCN(Cc3ccoc3)C[C@@H]2OCCN1Cc1cccc(F)c1,70.7
11,COc1ccc(CNC(=O)c2ccc(Br)cn2)cc1,49
12,CCn1cc(NC(=O)NCC(O)c2ccccc2)cn1 (stereo not given),-30.4
13,Cc1c(CNS(=O)(=O)c2cccc(COC(C)C)c2)cnn1C,57.5
14,CN(C)c1cc2c(nn1)CCN(C(=O)Cc1ccc3c(c1)CCC3)C2,5.8
15,c1ccc(OCCCN2CCOC(CNc3cccnn3)C2)cc1 (stereo not given),-65.3
16,Cc1cc(C)nc(N2CCCC(c3nccn3CCCN(C)C)C2)c1 (stereo not given),17.1
17,COc1nn(C)cc1C(=O)N1CCC(c2nnc(-c3ccsc3)o2)CC1,43.3
18,O=c1oc(-c2ccc(F)cc2)nn1CN1CCCCC1,23.7
19,CNS(=O)(=O)c1ccc(C)c(C(=O)NCCNc2ncccn2)c1,-7.81
20,COC(=O)c1ccn(COc2ccccc2Cl)n1,-15.5
21,O=C(COc1ccc2c(c1)CCC2)N1CCCC1c1ccc[nH]1 (stereo not given),-38.6
22,CN(Cc1nnc2n1CCC2)C(=O)c1ccc2c(c1)OCO2,16.8

row,SMILES,INHIBITION [%]
1,CC(=O)NC1CCN(c2cnc(C3CCNCC3)cn2)CC1,18.3
2,O=C(NCCc1nncn1C1CC1)c1cc2ccccn2c1,-22.3
3,O=S(=O)(Cc1ccc(F)cc1)NCCc1nnc2n1CCC2,30.5
4,CCc1ncnc2c1CCN(Cc1ccc(OC)cc1)CC2,26.7
5,Cc1ccc(CN2CCOC3(COCCN(S(C)(=O)=O)C3)C2)o1 (stereo not given),15.4
6,CCc1nc(C2CCCN2C(=O)c2nccnc2N)no1 (stereo not given),-3.18
7,COCCNC(=O)c1nc(NS(=O)(=O)c2ccccc2)sc1C,17.7
8,Cc1cccc(C(C)NCC2CCS(=O)(=O)CC2)c1 (stereo not given),64.4
9,OC[C@@H]1CCCN1c1nccc(-c2c[nH]nc2-c2ccncc2)n1,-15.2
10,Cc1ccc(CN2CCc3ncc(CNC(=O)C4CCC4)n3CC2)o1,45.1
11,CCCC(=O)NCC1CCCN(Cc2cc(C)c(C)o2)C1 (stereo not given),54.4
12,CCCc1cc(CNC2CCN(c3nc4ccccc4s3)CC2)on1,67.8
13,OC(c1ccccc1)C1CCN(Cc2csc(-c3ncccn3)n2)CC1 (stereo not given),59.8
14,Cc1c(C)c2c(c(C)c1O)CC[C@](C)(C(=O)O)O2 [(R)-TROLOX],-10.3
15,CCN(CC1CN(Cc2cccnc2)CCO1)c1cccnn1 (stereo not given),48.3
16,Cc1nc2c(c(NCC(O)c3ccccc3Cl)n1)CCNCC2 (stereo not given),-32.6
17,O=C(NCCN1CCc2ccccc21)c1cc(-c2ccc(O)cc2)n[nH]1,68.9
18,Cc1cnn(CC2CCCN2c2ncnc3c2CCC3)c1 (stereo not given),-2.94
19,NC(=O)C1(c2cnccn2)CCCN1C(=O)Cc1ccsc1 (stereo not given),12.84
20,Cc1cc(-c2cnn(CCNC(=O)CCn3cccn3)c2C2CC2)on1,-1.85
21,c1cnc(N2CCOCC3(C2)CN(c2nccs2)CCO3)nc1 (stereo not given),44.8
22,CN1CCN(C2CCN(c3cnc4ccccc4n3)CC2)C1=O,76.5

# Reference: ChEMBL document CHEMBL4513216, “Probing the Open Global Health Chemical Diversity Library for Multistage-Active Starting Points for Next-Generation Antimalarials” (ACS Infect Dis, 2020)
